Records with an inconclusive call do not appear. Entries that show only a call come without a potency. Activity calls are given as the source filed them. Unless noted, calls follow the shape of the full dose curve.
What was measured:
[1] = qHTS assay to identify small molecule antagonists of the sonic hedgehog signaling (Shh) pathway (AID 1259369); also: nearly all actives have a fitted effect of over 45% in size; also: potency is read from the fitted curve at half-maximal effect
Procedure, shortened: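 Antagonist mode: compound added to 3T3 Gli1-Luc cells followed by conditioned-medium stimulation, 24 h at 37 C, 5% CO2. Inhibition taken as loss of Gli1-driven luciferase luminescence.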

[2] = qHTS assay to identify small molecule agonists of the estrogen receptor beta (ER-beta) signaling pathway - cell viability counter screen (AID 1259380; active = well fitted curve in the direction sought with a large enough effect in the repeat runs; an effect the other way counts as inactive or inconclusive; also: nearly all actives have a fitted effect of over 30% in size; also: potency is read from the fitted curve at half-maximal effect)
Procedure, shortened: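 Cell viability counter screen: CellTiter-Glo luminescence (30 min, room temperature) measured in the same wells as the beta-lactamase readout, after 16 hr compound exposure at 37C of ER-beta-bla HEK293T cells in 2% charcoal-stripped FBS medium.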

[3] = qHTS assay to identify small molecule antagonists of the estrogen receptor beta (ER-beta) signaling pathway - cell viability counter screen (AID 1259382; active = well fitted curve in the direction sought with a large enough effect in the repeat runs; an effect the other way counts as inactive or inconclusive;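 also: HEK293T cells carrying ER-beta-UAS-bla reporter stimulated with estradiol; series mostly up to about 92 µM; nearly all actives have a fitted effect of over 55% in size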)
Procedure, shortened: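 Cytotoxicity was measured in the same wells by CellTiter-Glo luminescence after 30 min at room temperature. Cells were ER-beta-bla HEK293T in charcoal-stripped serum, given compound together with 1 nM E2 and incubated 16 h at 37C.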

[4] = target: Estrogen receptor (Homo sapiens) (UniProt P03372); assay: qHTS assay to identify small molecule agonists of the estrogen receptor alpha (ER-alpha) signaling pathway in the presence of an antagonist (AID 1259383); also: top concentration of the series differs between compounds; nearly all actives have a fitted effect of over 15% in size
Procedure, shortened: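 Agonist-mode confirmation run in the presence of 10.0nM (final) ICI-182,780 antagonist. The reporter was ERE-driven luciferase in VM7Luc4E2 cells, grown in charcoal-stripped serum. Cells were exposed to 15-concentration compound series for 22hr, then ONE-Glo luminescence was read.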

[5] = qHTS assay to identify small molecule agonists or antagonists of the thyroid stimulating hormone receptor (TSHR) signaling pathway - wild type cell line counter screen (AID 1259384)
Procedure, shortened: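 Counter screen in untransfected Hek293: compounds (15-point titration, triplicate) plus phosphodiesterase inhibitor Ro20-1724 added after 18 h plating; 30 min RT. Intracellular cAMP via competitive d2/cryptate immunoassay, 1 h incubation.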

[6] = target: Thyrotropin receptor (Homo sapiens) (UniProt P16473); assay: qHTS assay to identify small molecule antagonists of the thyroid stimulating hormone receptor (TSHR) signaling pathway (AID 1259385); also: nearly all actives have a fitted effect of over 20% in size
Procedure, shortened: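 Antagonist mode: compound-treated TSHR-expressing HEK293 cells were stimulated with 1.5 ng/mL TSH (final) in presence of Ro20-1724 for 30 min at RT. HTRF cAMP detection after 1 h; each compound tested at 15 concentrations, triplicate.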

[7] = qHTS assay to identify small molecule agonists of the estrogen receptor alpha (ER-alpha) signaling pathway in the presence of an antagonist - cell viability counter screen (AID 1259386; active = well fitted curve in the direction sought with a large enough effect in the repeat runs; an effect the other way counts as inactive or inconclusive; also: series mostly up to about 92 µM; nearly all actives have a fitted effect of over 30% in size)
Procedure, shortened: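 Compounds tested at 15 concentrations for 22 h at 37C alongside 10.0nM (final) ICI-182,780 antagonist, in VM7Luc4E2 cells grown in phenol red-free, charcoal-stripped medium. Viability read by CellTiter-Fluor fluorescence after 1 h reagent incubation.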

[8] = target: Progesterone receptor (Homo sapiens) (UniProt P06401); assay: qHTS assay to identify small molecule agonists of the progesterone receptor (PR) signaling pathway (AID 1346784); also: nearly all actives have a fitted effect of over 30% in size
Procedure, shortened: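 Agonist mode, quantitative HTS format in a HEK 293T line expressing a UAS-controlled beta-lactamase reporter; 16 hr compound exposure at 37C in 2% charcoal-stripped FBS, then LiveBLAzer B/G FRET fluorescence.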

[9] = target: Progesterone receptor (Homo sapiens) (UniProt P06401); assay: qHTS assay to identify small molecule antagonists of the progesterone receptor (PR) signaling pathway (AID 1346795; active = well fitted inhibition curve with a large enough effect in the signal ratio in the repeat runs, not every such curve was filed as active; the % refers to the signal ratio)
Procedure, shortened: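 HEK293T PR-UAS-bla reporter cells in charcoal-stripped serum (2%) received compound after a 6 hr settling period, followed by R5020 agonist at 1 nM final; 16 hr incubation preceded the FRET substrate step and fluorescence measurement.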

[10] = qHTS assay to identify small molecule antagonists of the progesterone receptor (PR) signaling pathway - cell viability counter screen (AID 1346798; active = well fitted curve in the direction sought with a large enough effect in the repeat runs; an effect the other way counts as inactive or inconclusive; also: series mostly up to about 92 µM; nearly all actives have a fitted effect of over 50% in size)
Procedure, shortened: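 Same-well multiplex: after 16 hr at 37C with compound and R5020 stimulation, HEK293T cells carrying a UAS-bla reporter received LiveBLAzer substrate (2 hr RT), then CellTiter-Glo (30 min RT) for luminescent viability.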

[11] = qHTS assay to identify small molecule agonists of the progesterone receptor (PR) signaling pathway - cell viability counter screen (AID 1346799); also: nearly all actives have a fitted effect of over 45% in size
Procedure, shortened: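 Counter screen for cytotoxicity: compound-treated PR-UAS-bla HEK293T cells (16 hr, 37C, 5% CO2) were assayed with CellTiter-Glo, luminescence measured after 30 min at room temperature.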

[12] = qHTS assay to identify small molecule antagonists of the TGF-beta/Smad signaling pathway - cell viability counter screen (AID 1346824; active = well fitted curve in the direction sought with a large enough effect in the repeat runs; an effect the other way counts as inactive or inconclusive; also: nearly all actives have a fitted effect of over 50% in size)
Procedure, shortened: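 Cytotoxicity counter-screen run in the same wells as the beta-lactamase Smad reporter read: CellTiter-Glo luminescence after 30 min at room temperature. HEK 293T SBE-bla cells had 5 hr compound exposure at 37 C with TGF-beta1 (0.25 ng/mL stock).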

[13] = qHTS assay to identify small molecule agonists of the TGF-beta/Smad signaling pathway (AID 1346859; active = well fitted activation curve with a large enough effect in the signal ratio in the repeat runs, not every such curve was filed as active; the % refers to the signal ratio; also: series mostly up to about 77 µM)
Procedure, shortened: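 Smad-responsive beta-lactamase reporter cells (HEK 293T) received compounds from DMSO stocks after overnight attachment, were incubated 5 hr, then treated 2 hr with FRET substrate before dual-emission fluorescence measurement (405 nm excitation).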

[14] = target: Thyrotropin-releasing hormone receptor (Homo sapiens) (UniProt P34981); assay: qHTS assay to identify small molecule antagonists of the thyrotropin-releasing hormone receptor (TRHR) signaling pathway (AID 1346877; active = well fitted inhibition curve with a large enough effect in the repeat runs, not every such curve was filed as active; also: series mostly up to about 51 µM)
Procedure, shortened: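 Antagonist mode: after a 5 min room-temperature compound exposure, cells were stimulated with 1 nM (final) TRH. Dye-loaded TRHR-HEK293 cells were used, and calcium-dependent fluorescence was followed for 3 min, with 15-point titrations run in triplicate.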

[15] = target: Thyrotropin-releasing hormone receptor (Homo sapiens) (UniProt P34981); assay: qHTS assay to identify small molecule agonists of the thyrotropin-releasing hormone receptor (TRHR) signaling pathway (AID 1346891);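 also: HEK293 cells expressing TRHR with calcium dye readout; series mostly up to about 58 µM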
Procedure, shortened: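 Agonist-mode calcium mobilisation screen: TRHR-transfected HEK293 cells cultured overnight (18 h), dye-loaded for 2 h at 37 °C, exposed to compounds, and monitored by fluorescence for 3 min.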

[16] = target: Estrogen receptor beta (Homo sapiens) (UniProt Q92731); assay: qHTS assay to identify small molecule agonists of the estrogen receptor beta (ER-beta) signaling pathway (AID 1259377; active = well fitted activation curve with a large enough effect in the signal ratio in the repeat runs, not every such curve was filed as active; the % refers to the signal ratio)
Procedure, shortened: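 A UAS-controlled beta-lactamase reporter in ER-beta-UAS-bla HEK293T cells reports receptor activation. Compounds act for 16 hr at 37C in 2% charcoal-stripped serum, and a FRET substrate is read by fluorescence after 2 hours.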

[17] = target: Estrogen receptor beta (Homo sapiens) (UniProt Q92731); assay: qHTS assay to identify small molecule antagonists of the estrogen receptor beta (ER-beta) signaling pathway (AID 1259378; active = well fitted inhibition curve with a large enough effect in the signal ratio in the repeat runs, not every such curve was filed as active; the % refers to the signal ratio)
Procedure, shortened: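 Antagonist mode: compounds added to beta-lactamase reporter HEK293T ER-beta-UAS cells stimulated with E2 (1nM final), 16 hr at 37C. LiveBLAzer B/G FRET substrate, 2 hours room temperature, fluorescence read-out.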

[18] = qHTS assay to identify small molecule agonists of the androgen receptor (AR) signaling pathway in the presence of an antagonist - cell viability counter screen (AID 1259379; active = well fitted curve in the direction sought with a large enough effect in the repeat runs; an effect the other way counts as inactive or inconclusive;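 also: MDA-kb2 human breast cancer cells carrying an MMTV luciferase reporter; series mostly up to about 92 µM; nearly all actives have a fitted effect of over 25% in size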)
Procedure, shortened: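 Cytotoxicity counter-screen run in the same wells as the nilutamide-challenged (3.0 µM final) AR agonist assay in MDA-kb2 cells. Compounds tested at 15 concentrations for 16 h, 37 °C without CO2; CellTiter-Fluor fluorescence read.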

[19] = qHTS assay to identify small molecule agonists of the TGF-beta/Smad signaling pathway - cell viability counter screen (AID 1346829; active = well fitted curve in the direction sought with a large enough effect in the repeat runs; an effect the other way counts as inactive or inconclusive; also: top concentration of the series differs between compounds; nearly all actives have a fitted effect of over 45% in size)
Procedure, shortened: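 Cytotoxicity counter screen: CellTiter-Glo luminescence (30 min, room temperature) measured in the SBE-bla HEK 293T reporter wells after 5 hr compound treatment at 37 C and the 2 hr substrate step.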

Sequence of Thyrotropin receptor (Homo sapiens) (P16473 whole entry, looked up): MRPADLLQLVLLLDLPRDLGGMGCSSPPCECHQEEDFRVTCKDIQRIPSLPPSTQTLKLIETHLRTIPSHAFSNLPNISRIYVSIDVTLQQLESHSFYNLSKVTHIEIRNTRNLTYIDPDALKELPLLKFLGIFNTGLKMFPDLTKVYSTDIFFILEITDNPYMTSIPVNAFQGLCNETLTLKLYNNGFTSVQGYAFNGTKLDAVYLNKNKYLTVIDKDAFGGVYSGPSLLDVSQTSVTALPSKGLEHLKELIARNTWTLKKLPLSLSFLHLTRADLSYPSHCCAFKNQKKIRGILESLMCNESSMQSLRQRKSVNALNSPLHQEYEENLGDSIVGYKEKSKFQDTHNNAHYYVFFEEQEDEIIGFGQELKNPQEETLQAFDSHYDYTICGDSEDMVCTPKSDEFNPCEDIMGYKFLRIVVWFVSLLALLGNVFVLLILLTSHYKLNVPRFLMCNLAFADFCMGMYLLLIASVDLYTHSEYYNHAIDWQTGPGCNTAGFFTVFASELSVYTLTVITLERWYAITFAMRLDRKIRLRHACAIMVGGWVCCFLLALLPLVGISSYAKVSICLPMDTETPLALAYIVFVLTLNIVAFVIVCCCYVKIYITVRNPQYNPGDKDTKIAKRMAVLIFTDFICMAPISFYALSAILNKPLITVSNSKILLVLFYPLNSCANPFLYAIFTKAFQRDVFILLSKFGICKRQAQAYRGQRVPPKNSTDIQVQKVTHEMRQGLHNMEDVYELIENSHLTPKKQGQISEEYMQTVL
Sequence of Progesterone receptor (Homo sapiens) (P06401 whole entry, looked up): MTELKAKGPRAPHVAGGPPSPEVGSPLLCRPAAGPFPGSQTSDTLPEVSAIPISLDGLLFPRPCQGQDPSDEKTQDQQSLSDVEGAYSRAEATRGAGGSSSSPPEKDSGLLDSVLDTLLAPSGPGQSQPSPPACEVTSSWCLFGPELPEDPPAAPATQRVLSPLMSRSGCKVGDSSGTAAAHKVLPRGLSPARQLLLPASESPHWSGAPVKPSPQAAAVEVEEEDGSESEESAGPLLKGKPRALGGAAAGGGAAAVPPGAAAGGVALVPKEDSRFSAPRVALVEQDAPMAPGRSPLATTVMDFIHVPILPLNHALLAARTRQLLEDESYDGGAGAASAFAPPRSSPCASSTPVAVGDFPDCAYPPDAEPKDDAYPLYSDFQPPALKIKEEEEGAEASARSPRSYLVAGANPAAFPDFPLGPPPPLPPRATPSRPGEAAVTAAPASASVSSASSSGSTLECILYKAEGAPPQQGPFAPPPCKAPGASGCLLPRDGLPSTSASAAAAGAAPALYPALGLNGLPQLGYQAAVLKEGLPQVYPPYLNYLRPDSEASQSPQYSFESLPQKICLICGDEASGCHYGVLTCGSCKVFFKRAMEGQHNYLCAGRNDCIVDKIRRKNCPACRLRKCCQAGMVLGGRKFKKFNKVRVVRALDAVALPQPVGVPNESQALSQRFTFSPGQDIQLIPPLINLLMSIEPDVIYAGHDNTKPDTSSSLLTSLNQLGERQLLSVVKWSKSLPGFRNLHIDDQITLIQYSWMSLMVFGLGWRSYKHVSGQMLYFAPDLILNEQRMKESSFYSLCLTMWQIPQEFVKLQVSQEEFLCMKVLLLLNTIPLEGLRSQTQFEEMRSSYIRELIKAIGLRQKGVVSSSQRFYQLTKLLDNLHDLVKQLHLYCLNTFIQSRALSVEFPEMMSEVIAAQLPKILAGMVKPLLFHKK
Sequence of Thyrotropin-releasing hormone receptor (Homo sapiens) (P34981 whole entry, looked up): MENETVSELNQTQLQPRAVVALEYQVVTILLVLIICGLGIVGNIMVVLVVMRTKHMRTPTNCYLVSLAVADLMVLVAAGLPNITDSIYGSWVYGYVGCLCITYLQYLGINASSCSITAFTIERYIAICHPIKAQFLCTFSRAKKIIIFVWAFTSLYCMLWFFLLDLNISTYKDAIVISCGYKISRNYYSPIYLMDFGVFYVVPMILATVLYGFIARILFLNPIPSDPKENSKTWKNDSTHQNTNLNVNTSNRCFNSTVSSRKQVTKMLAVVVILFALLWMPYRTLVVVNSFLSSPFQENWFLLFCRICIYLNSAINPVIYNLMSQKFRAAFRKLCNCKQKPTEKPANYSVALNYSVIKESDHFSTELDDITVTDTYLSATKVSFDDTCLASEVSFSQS
Sequence of Estrogen receptor beta (Homo sapiens) (Q92731 whole entry, looked up): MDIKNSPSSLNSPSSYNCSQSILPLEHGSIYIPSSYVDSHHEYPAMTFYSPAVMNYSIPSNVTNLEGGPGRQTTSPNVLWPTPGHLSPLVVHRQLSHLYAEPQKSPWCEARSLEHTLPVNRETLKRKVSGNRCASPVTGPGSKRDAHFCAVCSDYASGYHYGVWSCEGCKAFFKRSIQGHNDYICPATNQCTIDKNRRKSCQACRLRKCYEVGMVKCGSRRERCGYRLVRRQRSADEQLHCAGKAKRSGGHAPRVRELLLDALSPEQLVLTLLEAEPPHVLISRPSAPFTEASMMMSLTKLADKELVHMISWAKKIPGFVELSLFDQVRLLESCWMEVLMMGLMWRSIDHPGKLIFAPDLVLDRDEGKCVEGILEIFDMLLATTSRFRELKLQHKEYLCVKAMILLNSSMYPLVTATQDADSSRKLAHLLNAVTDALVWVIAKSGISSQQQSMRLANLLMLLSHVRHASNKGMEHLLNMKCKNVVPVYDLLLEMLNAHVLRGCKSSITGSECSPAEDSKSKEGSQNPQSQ
Sequence of Estrogen receptor (Homo sapiens) (P03372 whole entry, looked up): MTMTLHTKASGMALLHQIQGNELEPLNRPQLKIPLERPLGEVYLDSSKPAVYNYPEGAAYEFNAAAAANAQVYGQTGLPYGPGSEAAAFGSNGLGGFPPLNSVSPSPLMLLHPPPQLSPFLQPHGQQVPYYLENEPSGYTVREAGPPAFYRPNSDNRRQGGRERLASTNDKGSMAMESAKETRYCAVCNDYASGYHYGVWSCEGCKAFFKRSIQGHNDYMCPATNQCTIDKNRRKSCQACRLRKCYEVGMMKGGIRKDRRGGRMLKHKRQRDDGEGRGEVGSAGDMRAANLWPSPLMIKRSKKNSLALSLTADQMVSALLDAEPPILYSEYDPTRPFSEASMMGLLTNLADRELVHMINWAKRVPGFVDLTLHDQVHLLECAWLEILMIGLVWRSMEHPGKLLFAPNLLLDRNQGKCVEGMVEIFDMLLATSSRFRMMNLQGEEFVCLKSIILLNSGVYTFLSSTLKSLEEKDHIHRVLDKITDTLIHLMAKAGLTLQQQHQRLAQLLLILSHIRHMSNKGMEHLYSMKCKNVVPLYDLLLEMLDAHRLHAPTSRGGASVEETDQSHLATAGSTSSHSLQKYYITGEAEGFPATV

## COC1CC(=C(c2cccs2)c2cccs2)C[N+](C)(C)C1 (centres undefined)
[1]
  Potency: inactive
[2]
  Potency: inactive
[3]
  Potency: inactive
[4]
  Potency: inactive
[5]
  outcome: inactive
[6]
  Potency: inactive
[7]
  Potency: inactive
[8]
  Potency: inactive
[9]
  Potency: inactive
[10]
  Potency: inactive
[11]
  Potency: inactive
[12]
  Potency: inactive
[13]
  outcome: inactive
[14]
  Potency: inactive
[15]
  outcome: inactive

## Cc1nc2ccccc2c(=O)n1-c1ccccc1Cl
[16]
  Potency: inactive
[17]
  Potency: inactive
[18]
  Potency: inactive
[2]
  Potency: inactive
[3]
  Potency: inactive
[4]
  Potency: inactive
[8]
  Potency: inactive
[10]
  Potency: inactive
[11]
  Potency: inactive
[12]
  Potency: inactive
[19]
  Potency: inactive
[13]
  outcome: inactive
[14]
  Potency: inactive
[15]
  outcome: inactive

## CON(C)C(=O)Nc1ccc(Cl)cc1
[16]
  Potency: inactive
[17]
  Potency: inactive
[18]
  Potency: inactive
[2]
  Potency: inactive
[3]
  Potency: inactive
[4]
  Potency: inactive
[5]
  outcome: inactive
[6]
  Potency: inactive
[7]
  Potency: inactive
[8]
  Potency: inactive
[11]
  Potency: inactive
[12]
  Potency: inactive
[13]
  outcome: inactive

## CC(C)[C@@H](C(=O)O[C@@H](C#N)c1cccc(Oc2ccccc2)c1)c1ccc(Cl)cc1
[16]
  Potency: inactive
[18]
  Potency: inactive
[3]
  Potency: inactive
[5]
  outcome: inactive
[6]
  Potency: inactive
[7]
  Potency: inactive
[10]
  Potency: inactive
[12]
  Potency: inactive
[19]
  Potency: inactive
[13]
  outcome: inactive

## Cc1cccc(C)c1NC1=NCCCS1
[1]
  Potency: inactive
[2]
  Potency: inactive
[3]
  Potency: inactive
[4]
  Potency: inactive
[5]
  outcome: inactive
[6]
  Potency: inactive
[7]
  Potency: inactive
[8]
  Potency: inactive
[9]
  Potency: inactive
[10]
  Potency: inactive
[11]
  Potency: inactive
[12]
  Potency: inactive
[19]
  Potency: inactive
[14]
  Potency: inactive
[15]
  outcome: inactive

## CCc1cnc(C2=NC(C)(C(C)C)C(=O)N2)c(C(=O)O)c1 (centres undefined)
[1]
  Potency: inactive
[2]
  Potency: inactive
[3]
  Potency: inactive
[5]
  outcome: inactive
[6]
  Potency: inactive
[7]
  Potency: inactive
[8]
  Potency: inactive
[9]
  Potency: inactive
[10]
  Potency: inactive
[11]
  Potency: inactive
[12]
  Potency: inactive
[19]
  Potency: inactive
[13]
  outcome: inactive
[14]
  Potency: inactive
[15]
  outcome: inactive

## C[N+]1(CCC(C(N)=O)(c2ccccc2)c2ccccc2)CCCCC1
[1]
  Potency: inactive
[2]
  Potency: inactive
[3]
  Potency: inactive
[4]
  Potency: inactive
[5]
  outcome: inactive
[6]
  Potency: inactive
[7]
  Potency: inactive
[8]
  Potency: inactive
[9]
  Potency: inactive
[10]
  Potency: inactive
[11]
  Potency: inactive
[12]
  Potency: inactive
[19]
  Potency: inactive
[13]
  outcome: inactive
[14]
  Potency: inactive
[15]
  outcome: inactive

## C[C@H](N)[C@H](O)c1ccc(O)c(O)c1
[16]
  Potency: inactive
[3]
  Potency: inactive
[4]
  Potency: inactive
[7]
  Potency: inactive
[8]
  Potency: inactive
[9]
  Potency: inactive
[10]
  Potency: inactive
[11]
  Potency: inactive
[19]
  Potency: inactive
[13]
  outcome: inactive
[14]
  Potency: inactive
[15]
  outcome: inactive

## c1ccc2c(c1)sc1ccccc12
[1]
  Potency: inactive
[2]
  Potency: inactive
[3]
  Potency: inactive
[4]
  Potency: inactive
[5]
  outcome: inactive
[6]
  Potency: inactive
[7]
  Potency: inactive
[8]
  Potency: inactive
[9]
  Potency: inactive
[10]
  Potency: inactive
[11]
  Potency: inactive
[12]
  Potency: inactive
[19]
  Potency: inactive
[13]
  outcome: inactive
[14]
  Potency: inactive
[15]
  outcome: inactive

## CCCC[P+](CC)(CCCC)CCCC (tested in a mixture with another compound)
[1]
  Potency: inactive
[2]
  Potency: inactive
[3]
  Potency: inactive
[5]
  outcome: inactive
[6]
  Potency: inactive
[7]
  Potency: inactive
[8]
  Potency: inactive
[9]
  Potency: inactive
[10]
  Potency: inactive
[11]
  Potency: inactive
[12]
  Potency: inactive
[19]
  Potency: inactive
[13]
  outcome: inactive
[14]
  Potency: inactive
[15]
  outcome: inactive

## COc1cc(CC(C)N)c(OC)cc1Br (centres undefined)
[1]
  Potency: 15.9 µM (active)
[2]
  Potency: 63.2 µM (active)
[4]
  Potency: inactive
[5]
  outcome: inactive
[6]
  Potency: inactive
[7]
  Potency: inactive
[8]
  Potency: inactive
[11]
  Potency: inactive
[12]
  Potency: inactive
[19]
  Potency: inactive
[13]
  outcome: inactive
[14]
  Potency: inactive
[15]
  outcome: inactive

Source: PubChem BioAssay (Tox21)
